Results from publication PMC12864922, “TDP-43 directly inhibits mRNA accumulation in neurites through modulation of mRNA stability”.
The full ranking holds about 9,900 sequences; the median of “r (bound/input frequency ratio)” is about 0.7, and the highest 2% start at about 6.5. This excerpt belongs to a sample that is enriched for the highest values.

B1: ENSMUSG00000058297.112|Spock2|39:44 (ssRNA)
RNA: GGGAGUUCUACAGUCCGACGAUCGCUUCGAUAUCCGCAUGCUAUACUAUCCGUCUCCUGACAUCCGAAGAGCUCGUCGCAGCACACACUAAUGGCCCUUGGGCUGCACGUGGUUAAGCAUAGCUGUCUCUGUGGCCCAACACAAAGAGGUAAACUUACUUAAAACACAGGGGUUUUGUUGCUGUUUGUUUUUUGUUAGUUUGUUUGUUGAUAAUUGGAUUGAGGAGUUAAUCCUCUGUCACAAUGUCAAAAGCAUGGACAUCCCUGAUAGAUUAUCUCUCAACCUAGUCCCGAGUAACCAGAGCUCUUGCGGUCGCACUAGUGUGGAAUUCUCGGGUGUCAAGG
B2: ENSMUSG00000022095.12|Fam160b2|69:73 (ssRNA)
RNA: GGGAGUUCUACAGUCCGACGAUCGCUUCGAUAUCCGCAUGCUAAACUUCUCUCCACCUCCAGAAGGGCAAGUCUGAGCCAGGAGCAUGACGGGUGGGGGAAGAUUCCUGCCACACAACUUCUGCCCACGGGCAGUCUCCUGCCUGGCCAUGCUGCCACUCUGUCCUCCAUGCCGGGGACUUCAGCUGCAGGACACCUCACCUGUUGACCCCACGAGCUGAGGUUUCAAGGAGGUGCUGGCUCCUAAGGCAGUGGUAUUCUUGGAGCCUUUUAGAGGAGCUAGAGGAUGGCCAGUGAGCGCCUACUCUUGCGGUCGCACUAGUGUGGAAUUCUCGGGUGUCAAGG
B3: ENSMUSG00000028439.123|Fam219a|54:58 (ssRNA)
RNA: GGGAGUUCUACAGUCCGACGAUCGCUUCGAUAUCCGCAUGCUACUGAGGGUUGGGAAGGUAAGAUGGGCCUUAGAGAGAAGCCAGGUUUGGGGAUGCAUACACCUGUUCUCACCGGUCUCUAACCAGUGCAUCUGUCUCUCUGCCUCAUCCCCACACCGCCCUGCCACCCCCAGUCUUCUGUCUAUUGGUUCCAGGCUGGAAGCAAGAGAUAAGGCUGGCCUCCUGUGCCCCAUUGCCAUUUCACCCUAGCUCAAAGUCCAGGAGCCAGGCUUCCAGAAAGGCUCUUCAAGAGCAAGCUUAAGCUCUUGCGGUCGCACUAGUGUGGAAUUCUCGGGUGUCAAGG
B4: ENSMUSG00000042529.393|Kcnj12 (ssRNA)
RNA: GGGAGUUCUACAGUCCGACGAUCGCUUCGAUAUCCGCAUGCUAUCCGACUUGAGUCCCUGCCCUGCCCUGGUUAUGCAGGCUGUACGACGCAGUGUGCAUCAGUCUGAGGAGUCUGGUGGUAAGUAAGCCUCUGCAGCAGACCCUGUCGGAGGCCAUGGGGGCGUGUGUGUGUGUGUGUGUGUGUGUGUGUGUGUGUGUGUGUGUGUGUGUGUGUGAACAUGUGUGAGGGUGUGGAGGUCCCAGGGUGUGUGUAUGUGAAUGUCAGUGGCUUGGGUGCUGUGUGGAGAGAGAGAGAGAGAGAGCUCUUGCGGUCGCACUAGUGUGGAAUUCUCGGGUGUCAAGG
B5: ENSMUSG00000042529.398|Kcnj12 (ssRNA)
RNA: GGGAGUUCUACAGUCCGACGAUCGCUUCGAUAUCCGCAUGCUAAUGCAGGCUGUACGACGCAGUGUGCAUCAGUCUGAGGAGUCUGGUGGUAAGUAAGCCUCUGCAGCAGACCCUGUCGGAGGCCAUGGGGGCGUGUGUGUGUGUGUGUGUGUGUGUGUGUGUGUGUGUGUGUGUGUGUGUGUGUGAACAUGUGUGAGGGUGUGGAGGUCCCAGGGUGUGUGUAUGUGAAUGUCAGUGGCUUGGGUGCUGUGUGGAGAGAGAGAGAGAGAGAGAGAGAGAGAGAGAGAGAGAGAGAGAGAGAGCUCUUGCGGUCGCACUAGUGUGGAAUUCUCGGGUGUCAAGG
B6: ENSMUSG00000042529.392|Kcnj12 (ssRNA)
RNA: GGGAGUUCUACAGUCCGACGAUCGCUUCGAUAUCCGCAUGCUAGAUCAGUCCGACUUGAGUCCCUGCCCUGCCCUGGUUAUGCAGGCUGUACGACGCAGUGUGCAUCAGUCUGAGGAGUCUGGUGGUAAGUAAGCCUCUGCAGCAGACCCUGUCGGAGGCCAUGGGGGCGUGUGUGUGUGUGUGUGUGUGUGUGUGUGUGUGUGUGUGUGUGUGUGUGUGUGAACAUGUGUGAGGGUGUGGAGGUCCCAGGGUGUGUGUAUGUGAAUGUCAGUGGCUUGGGUGCUGUGUGGAGAGAGAGAGAGCUCUUGCGGUCGCACUAGUGUGGAAUUCUCGGGUGUCAAGG
B7: ENSMUSG00000058297.302|Spock2|29:34 (ssRNA)
RNA: GGGAGUUCUACAGUCCGACGAUCGCUUCGAUAUCCGCAUGCUAAUGCCCAGGAAGAGUGAGGGCAGCCCCCACACACGUGGAAGAGGCUGGGCAGCUAGCUACUGGGGACCUUGUGCUGAGGCUUCCAGGACAAAGCCCCAGUCUGGCUCUCCCCCAGCCUCUCAGGGGCACUGGCUGGUCACAUCCACUGAGUAUUGAUCGGUUGGACUUUAGGGAAGAGCCUCCUCCUUCCCAUUCCUUUCUGCCACCCUGGAAUGGCCACCUUAAUCGUCAUCUCCUCGGGGGGAAUACGGAAAUGUCACCUCUUGCGGUCGCACUAGUGUGGAAUUCUCGGGUGUCAAGG
B8: ENSMUSG00000042529.397|Kcnj12 (ssRNA)
RNA: GGGAGUUCUACAGUCCGACGAUCGCUUCGAUAUCCGCAUGCUACUGGUUAUGCAGGCUGUACGACGCAGUGUGCAUCAGUCUGAGGAGUCUGGUGGUAAGUAAGCCUCUGCAGCAGACCCUGUCGGAGGCCAUGGGGGCGUGUGUGUGUGUGUGUGUGUGUGUGUGUGUGUGUGUGUGUGUGUGUGUGUGUGAACAUGUGUGAGGGUGUGGAGGUCCCAGGGUGUGUGUAUGUGAAUGUCAGUGGCUUGGGUGCUGUGUGGAGAGAGAGAGAGAGAGAGAGAGAGAGAGAGAGAGAGAGAGAGCUCUUGCGGUCGCACUAGUGUGGAAUUCUCGGGUGUCAAGG
B9: ENSMUSG00000042529.387|Kcnj12 (ssRNA)
RNA: GGGAGUUCUACAGUCCGACGAUCGCUUCGAUAUCCGCAUGCUACUGGUCAGGCUGGAUGCUGGCCACAGACAUGAUCAGUCCGACUUGAGUCCCUGCCCUGCCCUGGUUAUGCAGGCUGUACGACGCAGUGUGCAUCAGUCUGAGGAGUCUGGUGGUAAGUAAGCCUCUGCAGCAGACCCUGUCGGAGGCCAUGGGGGCGUGUGUGUGUGUGUGUGUGUGUGUGUGUGUGUGUGUGUGUGUGUGUGUGUGUGAACAUGUGUGAGGGUGUGGAGGUCCCAGGGUGUGUGUAUGUGAAUGUCAGUCUCUUGCGGUCGCACUAGUGUGGAAUUCUCGGGUGUCAAGG
B10: ENSMUSG00000042529.386|Kcnj12 (ssRNA)
RNA: GGGAGUUCUACAGUCCGACGAUCGCUUCGAUAUCCGCAUGCUACCUGAACUGGUCAGGCUGGAUGCUGGCCACAGACAUGAUCAGUCCGACUUGAGUCCCUGCCCUGCCCUGGUUAUGCAGGCUGUACGACGCAGUGUGCAUCAGUCUGAGGAGUCUGGUGGUAAGUAAGCCUCUGCAGCAGACCCUGUCGGAGGCCAUGGGGGCGUGUGUGUGUGUGUGUGUGUGUGUGUGUGUGUGUGUGUGUGUGUGUGUGUGUGAACAUGUGUGAGGGUGUGGAGGUCCCAGGGUGUGUGUAUGUGAAUCUCUUGCGGUCGCACUAGUGUGGAAUUCUCGGGUGUCAAGG
B11: ENSMUSG00000042529.388|Kcnj12 (ssRNA)
RNA: GGGAGUUCUACAGUCCGACGAUCGCUUCGAUAUCCGCAUGCUAAGGCUGGAUGCUGGCCACAGACAUGAUCAGUCCGACUUGAGUCCCUGCCCUGCCCUGGUUAUGCAGGCUGUACGACGCAGUGUGCAUCAGUCUGAGGAGUCUGGUGGUAAGUAAGCCUCUGCAGCAGACCCUGUCGGAGGCCAUGGGGGCGUGUGUGUGUGUGUGUGUGUGUGUGUGUGUGUGUGUGUGUGUGUGUGUGUGUGAACAUGUGUGAGGGUGUGGAGGUCCCAGGGUGUGUGUAUGUGAAUGUCAGUGGCUUGCUCUUGCGGUCGCACUAGUGUGGAAUUCUCGGGUGUCAAGG

target: TDP-43 (Homo sapiens, UniProt Q13148 1-414); test: RNA Bind-n-Seq with designed 260-mer pool; 25 mM Tris-HCl, 150 mM KCl, 3 mM MgCl2, BSA (printed 500 mg/mL), 20 units/mL SUPERase IN; pH not stated; 500 nM RNA pool, 1 h, 4 C; TDP-43 5, 50, 500 nM; high values mean tight binding; conditions: protein: recombinant; tags: SBP (GST cleaved off with PreScission; pGEX-GST-SBP)
Outline: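 In 25 mM Tris-HCl, 150 mM KCl, 3 mM MgCl2, BSA and SUPERase IN, 500 nM of an in vitro-transcribed 260-nt 3′ UTR oligo pool was incubated for 1 h at 4 °C with SBP-tagged TDP-43 (5, 50 or 500 nM) captured on streptavidin beads. RNA remaining after washes was biotin-eluted, reverse transcribed, PCR-amplified and sequenced. Binding, R, is the bound-sample abundance of each oligo, normalized to mapped reads, divided by its abundance in input. Each duplicate used a separate, independent protein batch.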

Sequence of TDP-43 (Q13148 whole entry): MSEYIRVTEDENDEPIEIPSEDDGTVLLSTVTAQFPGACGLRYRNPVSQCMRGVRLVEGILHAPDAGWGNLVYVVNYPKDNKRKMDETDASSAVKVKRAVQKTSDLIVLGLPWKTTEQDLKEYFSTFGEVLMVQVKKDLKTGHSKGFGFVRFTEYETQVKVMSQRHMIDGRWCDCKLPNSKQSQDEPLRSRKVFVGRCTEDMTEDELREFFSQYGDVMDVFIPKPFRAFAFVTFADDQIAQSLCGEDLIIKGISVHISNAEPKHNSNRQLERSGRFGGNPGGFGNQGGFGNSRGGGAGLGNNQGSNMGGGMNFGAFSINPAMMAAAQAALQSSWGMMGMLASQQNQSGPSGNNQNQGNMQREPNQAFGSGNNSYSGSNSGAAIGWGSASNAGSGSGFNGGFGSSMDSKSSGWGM

Binder | binding signal
B1 | 1.33 R (bound/input frequency ratio)
B2 | 0.253 R (bound/input frequency ratio)
B3 | 0.5 R (bound/input frequency ratio)
B4 | 5.42 R (bound/input frequency ratio)
B5 | 5.26 R (bound/input frequency ratio)
B6 | 7.12 R (bound/input frequency ratio)
B7 | 0.746 R (bound/input frequency ratio)
B8 | 5.15 R (bound/input frequency ratio)
B9 | 12.1 R (bound/input frequency ratio)
B10 | 6.36 R (bound/input frequency ratio)
B11 | 9.68 R (bound/input frequency ratio)
